# Measured values from publication PMC5540273 (PLoS ONE, 2017).
# System: T1, CTK
# T1 construct: gene MATK
# Settings: concentration: 1 μM, replicates: in singlicate; n = 1
# 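Further: KINOMEscan kinase panel screen.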
row,SMILES,%Inh
1,Cc1nn2c(=O)cc(N3CCOCC3)nc2n1Cc1cccc(Cl)c1Cl [GSK2342769],0%
2,CCS(=O)c1ccc(-c2coc3ccc(-c4nnc(C)o4)cc23)cc1 (stereo not drawn),0%
3,COc1cc(Nc2nccc(N3CCC(NC(=O)C(C)c4ccc(Cl)cc4)C3)n2)cc(OC)c1OC (stereo not drawn) [GSK1379757],0%
4,COc1cc2ncn(-c3cc(OCc4ccncc4Br)c(C(N)=O)s3)c2cc1OC [GW854278],45%
5,Cl.c1ccc(Cn2cnc3cc(Nc4ncnc5ccccc45)ccc32)cc1 [GW272142],0%
6,CCC(=O)c1c(-c2ccccc2)c2cc(Cl)ccc2c(=O)n1Cc1cc(C(=O)NC2CC2)n(C)n1,17%
7,Nc1nccc2scc(-c3ccc4c(c3)CCN4C(=O)Cc3ccccc3)c12 [GSK2576924],0%
8,COc1ccc(-c2cc3c(C)nc(N)nc3n([C@H]3CC[C@H](O)CC3)c2=O)cn1,0%
9,Nc1nc(-c2ccccc2F)c(-c2ccnc3ccccc23)s1 [GW560459],0%
10,COc1cccc(C2=C(N(C)c3ccccc3)C(=O)NC2=O)c1 [SB-334865],0%
11,CCn1c(-c2nonc2N)nc2ccccc21 [SB-693162/GW549034],31%
12,COc1cc2nccc(Nc3ccc(OCc4ccc(NC(C)=O)cc4)cc3)c2cc1OC.Cl [GW440135],20%
13,Cc1ccc(Oc2ccc(Nc3ncnc4cc[nH]c34)cc2C)cn1,29%
14,O=C(Nc1n[nH]c2cc(-c3ccccc3F)ccc12)C1CC1 [SB-733371],3%
15,O=C1NC(=O)C(c2ccccc2)=C1Nc1cccc(O)c1 [SB-390534],4%
16,COc1ccc(-c2cc3c(C)nc(N)nc3n([C@H]3CC[C@H](OCCO)CC3)c2=O)cn1,2%
17,Cn1c(=O)c(F)c(Nc2ccc(I)cc2F)c2c(=O)n(OC[C@H](O)CO)cnc21,0%
18,Nc1n[nH]c2ncc(-c3ccccc3)cc12 [SB-517081],0%
19,CCC(=O)c1c(-c2ccccc2)c2cc(Cl)ccc2c(=O)n1Cc1cc(S(C)(=O)=O)n(CC(N)=O)n1,0%
20,Nc1ncnc2c1ncn2-c1ccc(Cl)cc1 [AH2635],0%
21,Cc1nnc(-c2ccc3ncn(-c4ccc(S(C)=O)cc4)c3c2)o1 (stereo not drawn),0%
22,COc1cc2ncn(-c3cc(OCc4ccc(S(C)(=O)=O)cc4)c(C(N)=O)s3)c2cc1OC [GW869979],15%
23,CCC(=O)c1c(-c2ccccc2)c2cc(Cl)ccc2c(=O)n1Cc1ccc(C(=O)O)cc1,0%

# System: DAPK1
# Settings: concentration: 1 μM, replicates: in singlicate; n = 1
row,SMILES,%Inh
1,CCc1nc(-c2cccc(C)c2)c(-c2ccncc2)s1,11%
2,COc1cc(OC)cc(-c2cc3cnc(N)nc3nc2NC(=O)NC(C)(C)C)c1,0%
3,Nc1ncnc2c1ncn2-c1cccc(F)c1 [SKF-97560],0%
4,COc1cc2ncn(-c3cc(OCc4ccncc4)c(C(N)=O)s3)c2cc1OC [GSK336313],8%
5,Fc1cccc(CSc2nnc(-c3ccc4c(c3)CCO4)o2)c1,3%
6,CCC(=O)c1c(-c2ccccc2)c2cc(Cl)ccc2c(=O)n1Cc1cc(S(C)(=O)=O)n(CCC(C)(C)O)n1,16%
7,CCn1c(-c2ccoc2)nc2cnccc21 [SB-733887],0%
8,CCc1ccc(-c2ccc3c(c2)-c2nn(C)cc2S(=O)(=O)N3C)cc1,25%
9,COc1ccc(-c2coc3ccc(-c4nnc(SCc5cccc(C#N)c5)o4)cc23)cc1,29%
10,COC(=O)c1c(-c2ccccc2)c2cc(C)ccc2c(=O)n1Cc1ccccc1,1%
11,Cl.NS(=O)(=O)c1cccc(Nc2cc(-c3ccc(F)cc3)n[nH]2)c1 [GW824645],0%
12,COC(=O)c1c(-c2ccccc2)c2cc(Br)ccc2c(=O)n1Cc1ccc(NC(=O)CCC(=O)O)cc1,0%
13,COc1ccc(CNC(=O)NC2CCN(c3ccnc(Nc4ccc(F)cc4)n3)C2)cc1 (stereo not drawn) [GSK1379706],0%
14,CCS(=O)(=O)c1ccc(OC)c(Nc2ncc(-c3ccc(F)cc3)o2)c1.Cl [GW591947],0%
15,Cc1nn2c(=O)cc(N3CCOCC3)nc2n1Cc1cccc(Cl)c1Cl [GSK2342769],27%
16,CCS(=O)c1ccc(-c2coc3ccc(-c4nnc(C)o4)cc23)cc1 (stereo not drawn),14%
17,COc1cc(Nc2nccc(N3CCC(NC(=O)C(C)c4ccc(Cl)cc4)C3)n2)cc(OC)c1OC (stereo not drawn) [GSK1379757],0%
18,COc1cc2ncn(-c3cc(OCc4ccncc4Br)c(C(N)=O)s3)c2cc1OC [GW854278],28%
19,Cl.c1ccc(Cn2cnc3cc(Nc4ncnc5ccccc45)ccc32)cc1 [GW272142],0%

row,SMILES,%Inh
1,CCC(=O)c1c(-c2ccccc2)c2cc(Cl)ccc2c(=O)n1Cc1cc(C(=O)NC2CC2)n(C)n1,14%
2,Nc1nccc2scc(-c3ccc4c(c3)CCN4C(=O)Cc3ccccc3)c12 [GSK2576924],12%
3,COc1ccc(-c2cc3c(C)nc(N)nc3n([C@H]3CC[C@H](O)CC3)c2=O)cn1,0%
4,Nc1nc(-c2ccccc2F)c(-c2ccnc3ccccc23)s1 [GW560459],0%
5,COc1cccc(C2=C(N(C)c3ccccc3)C(=O)NC2=O)c1 [SB-334865],6%
6,CCn1c(-c2nonc2N)nc2ccccc21 [SB-693162/GW549034],13%
7,COc1cc2nccc(Nc3ccc(OCc4ccc(NC(C)=O)cc4)cc3)c2cc1OC.Cl [GW440135],0%
8,Cc1ccc(Oc2ccc(Nc3ncnc4cc[nH]c34)cc2C)cn1,0%
9,O=C(Nc1n[nH]c2cc(-c3ccccc3F)ccc12)C1CC1 [SB-733371],0%
10,O=C1NC(=O)C(c2ccccc2)=C1Nc1cccc(O)c1 [SB-390534],0%
11,COc1ccc(-c2cc3c(C)nc(N)nc3n([C@H]3CC[C@H](OCCO)CC3)c2=O)cn1,11%
12,Cn1c(=O)c(F)c(Nc2ccc(I)cc2F)c2c(=O)n(OC[C@H](O)CO)cnc21,0%
13,Nc1n[nH]c2ncc(-c3ccccc3)cc12 [SB-517081],12%
14,CCC(=O)c1c(-c2ccccc2)c2cc(Cl)ccc2c(=O)n1Cc1cc(S(C)(=O)=O)n(CC(N)=O)n1,0%
15,Nc1ncnc2c1ncn2-c1ccc(Cl)cc1 [AH2635],0%
16,Cc1nnc(-c2ccc3ncn(-c4ccc(S(C)=O)cc4)c3c2)o1 (stereo not drawn),26%
17,COc1cc2ncn(-c3cc(OCc4ccc(S(C)(=O)=O)cc4)c(C(N)=O)s3)c2cc1OC [GW869979],0%
18,CCC(=O)c1c(-c2ccccc2)c2cc(Cl)ccc2c(=O)n1Cc1ccc(C(=O)O)cc1,13%
